The list is not random: actives were taken first. Their share in the collection is about 12%.
RORgamma inh – qHTS for inhibitors of ROR gamma transcriptional activity. Potency, µM (titrated, usually from 53.6 µM), without a hit: top-dose activity change, negative = inhibition, actives largely listed as inhibitors. 5.4% of 310,000 active. AID 2551, 2010. Drosophila S2 Gal4-RORgamma UAS-luciferase reporter, 20 h. Nuclear receptor ROR-gamma (Mus musculus), P51450; further: nearly all actives have a fitted effect of over 60% in size
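Luciferase reporter read in Schneider cells carrying Gal4-RORγ (mouse) and UAS-Photinus luciferase; cells given compound 1 h before 700 uM copper sulfate induction, then incubated 20 h at ambient temperature.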
ALDH1A1 inh – qHTS Assay for Inhibitors of Aldehyde Dehydrogenase 1 (ALDH1A1) | 7.3% of 220,000 active | Potency, µM (series often up to 75.3 µM), for inactives: at the highest dose activity, negative = inhibition, hits mostly inhibitors | AID 1030, 2008 | Aldehyde dehydrogenase 1A1 (Homo sapiens), P00352 | Purified ALDH1A1, NADH fluorescence, propionaldehyde substrate; active means well fitted inhibition curve with a large enough effect, not every such curve was filed as active; inconclusive means small, poorly fitted or top-dose-only effect, or another doubt; inactive means no such curve, though single readings can be large or run the other way;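 further: plate controls were no enzyme wells and a reference inhibitor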
Target sequence (P00352 whole entry, looked up): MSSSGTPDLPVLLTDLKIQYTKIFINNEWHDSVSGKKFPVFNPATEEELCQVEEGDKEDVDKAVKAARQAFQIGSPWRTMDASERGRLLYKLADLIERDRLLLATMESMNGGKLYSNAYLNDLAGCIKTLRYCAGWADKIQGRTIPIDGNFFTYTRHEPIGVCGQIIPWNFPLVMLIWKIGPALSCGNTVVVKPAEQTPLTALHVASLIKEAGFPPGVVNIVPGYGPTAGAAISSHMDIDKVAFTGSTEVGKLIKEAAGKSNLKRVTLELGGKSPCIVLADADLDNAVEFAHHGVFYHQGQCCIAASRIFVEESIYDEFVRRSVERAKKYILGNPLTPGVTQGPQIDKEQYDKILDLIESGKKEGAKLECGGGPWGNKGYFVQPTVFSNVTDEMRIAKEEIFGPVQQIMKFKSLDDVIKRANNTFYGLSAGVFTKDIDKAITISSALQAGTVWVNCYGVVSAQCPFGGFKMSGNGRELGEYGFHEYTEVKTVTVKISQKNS
PLK1 PBD block – qHTS for Inhibitors of PLK1-PDB (polo-like kinase 1 - polo-box domain): Primary Screen; Plk1 PBD binding of FITC phosphopeptide, fluorescence polarization; Potency, µM, for the others: max response, negative = inhibition, actives largely listed as inhibitors; 2.8% of 360,000 active; further: series mostly up to about 57 µM; nearly all actives have a fitted effect of over 65% in size
VP16 counter – VP16 counterscreen qHTS for inhibitors of ROR gamma transcriptional activity | Drosophila S2 Gal4-VP16 UAS-luciferase, luminescence, 20 h | Potency, µM (doses to about 53.6 µM), inactives show at the top dose activity, negative = inhibition, most hits filed as inhibitors | 3.5% of 310,000 active | AID 2546, 2010;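 further: Gal4-VP16 expression switched on by copper sulfate through the metallothionein promoter; nearly all actives have a fitted effect of over 50% in size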
Sfp inh – qHTS Assay for Inhibitors of Bacillus subtilis Sfp phosphopantetheinyl transferase (PPTase); 4'-phosphopantetheinyl transferase ffp (Bacillus subtilis), Q9F4F7; Biochemical Sfp PPTase activity, qHTS; Potency, µM, for inactives: largest response in the series, negative = inhibition, hits mostly inhibitors; 3.5% of 310,000 active;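 further: the enzyme is Sfp with the accession as filed and its product quenches rhodamine fluorescence; 0% = enzyme reaction without inhibitor and -100% = no enzyme wells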
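Buffer: 50 mM Hepes-Na pH 7.6, 10 mM MgCl2, 0.01% Nonidet P-40, 0.01% BSA. Enzyme 15 nM, pre-exposed to compound 15 min; substrates then added and fluorescence change tracked over 30 min.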
Starred values were filed as active, the others as inactive; [ ] = dose if it differs, or a comment. Unless noted, the call rests on the fitted dose curve; in most records, active means well fitted curve in the direction sought with a large enough effect; inconclusive means small, poorly fitted or top-dose-only effect, or another doubt; inactive means no such curve, though single readings can be large; an effect the other way counts as inactive or inconclusive. Unless noted, on the % scale 0 is the no-effect control and ±100 the full control effect; potency means the concentration at half of the fitted maximal effect.

For O=C(CSc1nnnn1-c1ccccc1)NCc1cccs1 the results were RORgamma inh 38%, ALDH1A1 inh -12%, PLK1 PBD block -6%, VP16 counter 25% and Sfp inh 16%.
Cn1c(=O)c2c(ncn2CC(=O)Nc2cc(S(=O)(=O)N3CCCCC3)ccc2O)n(C)c1=O was read as PLK1 PBD block -3%.
For O=C1C2Sc3[nH]c(=O)sc3C(c3ccccc3)C2C(=O)N1c1ccccc1 (configuration not stated) the results were RORgamma inh 24%, ALDH1A1 inh inconclusive, PLK1 PBD block -20%, VP16 counter -2% and Sfp inh 79µM*.
Screening COCCn1c(=NC(=O)CSCC(=O)Nc2cc(C)on2)sc2cc(C(=O)OC)ccc21 returned RORgamma inh 17%, ALDH1A1 inh inconclusive, PLK1 PBD block 27µM*, VP16 counter -1% and Sfp inh 19%.
O=c1c2ccccc2nc(/C=C/c2ccc3c(c2)OCO3)n1CCCO was read as RORgamma inh 21%, ALDH1A1 inh -12%, PLK1 PBD block -4%, VP16 counter -5% and Sfp inh 13%.
Screening CC1(C)CC(=O)C2=C(C1)OC(N)=C(C#N)C2C#Cc1ccccc1 (configuration not stated) returned RORgamma inh 16%, ALDH1A1 inh 1µM*, PLK1 PBD block 11µM*, VP16 counter -8% and Sfp inh inconclusive.
For C[C@@H](c1ccccc1)N1C(=O)[C@@H]2[C@H]3C(=CC[C@H]2C1=O)C(=O)[C@H]1O[C@H]1[C@H]3O the results were RORgamma inh 3.5µM*, ALDH1A1 inh -5%[13.5 µM], VP16 counter inconclusive and Sfp inh 15%.
For O=C(c1ccc(Cl)cc1)C1CCCN(Cc2ccc(Oc3ncccn3)cc2)C1 (configuration not stated) the results were RORgamma inh 23%, ALDH1A1 inh 28µM*, PLK1 PBD block -23%, VP16 counter 3% and Sfp inh -6%.
`COc1ccc(CCN2C(=O)CC(Cc3ccccc3)C2=O)cc1OC` (configuration not stated) gave RORgamma inh 16%, PLK1 PBD block 4%, VP16 counter 5% and Sfp inh 8%.
`C/C(=N\NC(=S)NCc1ccccc1)c1ccc(C)o1` gave RORgamma inh 2.2µM*, ALDH1A1 inh inconclusive, PLK1 PBD block -30%, VP16 counter 7.1µM* and Sfp inh 14%.
For CSC(=CC(=O)c1ccccc1)SC the results were RORgamma inh 29%, ALDH1A1 inh -6%, PLK1 PBD block -7%, VP16 counter -16% and Sfp inh 15%.
Screening COc1ccccc1C(=O)NCCCNC(=O)c1ccccn1 returned RORgamma inh -10%, PLK1 PBD block -18%, VP16 counter -2% and Sfp inh 9%.
For Cc1ccccc1CN1CCN(C(=O)[C@H]2O[C@@H](n3cnc4c(N)ncnc43)[C@H](O)[C@@H]2O)CC1 the results were PLK1 PBD block -5%.
`Cc1cc(O)c(C)c2c1CC[C@H]1[C@H](C)C(=O)O[C@H]21` gave RORgamma inh -19%, ALDH1A1 inh 2%, VP16 counter 17% and Sfp inh 26%.
For CCOC(=O)c1sc(NCCNc2nc(C)c(C(=O)OCC)s2)nc1C the results were RORgamma inh -2%, ALDH1A1 inh -13%, PLK1 PBD block -2%, VP16 counter -9% and Sfp inh 0%.
`COc1cc2nc(C3CCC3)nc(N3CCN(c4ccccc4OC)CC3)c2cc1OC` gave RORgamma inh 1%, ALDH1A1 inh 28µM*, PLK1 PBD block -1%, VP16 counter -26% and Sfp inh -23%.
`CC(C)C(C(=O)Nc1ccc(S(N)(=O)=O)cc1)N1C(=O)c2ccccc2C1=O` (configuration not stated) gave RORgamma inh 3%, ALDH1A1 inh 17%, PLK1 PBD block -3%, VP16 counter -7% and Sfp inh 9%.
Screening Cc1[nH]c2ccccc2c1C(=O)CSc1ccc(Cl)cc1 returned RORgamma inh 7%, ALDH1A1 inh inconclusive, PLK1 PBD block 12µM*, VP16 counter 6% and Sfp inh 15%.
Screening N#CCCN(Cc1cccnc1)C(=S)NC(=O)c1ccc(S(=O)(=O)N2CCCC2)cc1 returned RORgamma inh 2.5µM*, ALDH1A1 inh 14µM*, PLK1 PBD block inconclusive, VP16 counter inconclusive and Sfp inh 2%.
CCC(CC)c1nnc(NC(=O)c2cc(-c3ccccc3)nc3ccccc23)s1 was read as RORgamma inh 10µM*, ALDH1A1 inh inconclusive, PLK1 PBD block 0%, VP16 counter 11µM* and Sfp inh -22%.
CCOc1ccc(C(=O)CN2CCN(S(=O)(=O)c3ccc(Br)cc3)CC2)cc1 was read as RORgamma inh 16%, ALDH1A1 inh 22µM*, PLK1 PBD block -2%, VP16 counter -3% and Sfp inh 2%.
For COc1ccc2nc3ccccc3nc2c1NC(=O)c1ccc(Cl)cc1Cl the results were RORgamma inh 2%, ALDH1A1 inh 4%, PLK1 PBD block -22%, VP16 counter -4% and Sfp inh 11%.
For CCOC(=O)c1ccc(N2C(=O)CC(N3CCC(Nc4ccc(F)cc4)CC3)C2=O)cc1 (configuration not stated) the results were RORgamma inh -7%, ALDH1A1 inh 3.2µM*, PLK1 PBD block -3%, VP16 counter 24% and Sfp inh 6%.
COc1c(C(=O)NC(=S)Nc2nnn(C)n2)cc2ccccc2c1Br was read as RORgamma inh 2.5µM*, PLK1 PBD block -24%, VP16 counter 4µM* and Sfp inh 7%.
`C=CCNC(=S)N/N=C(\C)c1cccc(NC(C)=O)c1` gave RORgamma inh 3.5µM*, ALDH1A1 inh 1%, PLK1 PBD block -9%, VP16 counter inconclusive and Sfp inh 50µM*.
`CCCCCOC(=O)Nc1nc(=O)n(C2O[C@H](C)[C@@H](O)[C@@H]2O)cc1F` (some centres not stated) gave RORgamma inh -12%[10 µM], VP16 counter -4% and Sfp inh 13%.
Screening OC[C@@H]1CN(CCN2CCOCC2)C[C@H](n2cnc3c(NC4CCCC4)ncnc32)O1 returned PLK1 PBD block -6%.
For CN1CCc2c(sc3c2c(=O)n(-c2ccccc2)c2nnc(SCc4ccccc4)n32)C1 the results were RORgamma inh -1%, ALDH1A1 inh 25µM*, PLK1 PBD block inconclusive, VP16 counter 0% and Sfp inh -15%.
Screening COc1ccc(C(=O)CSC#N)cc1OC returned RORgamma inh 16µM*, ALDH1A1 inh 1.3µM*, PLK1 PBD block 24µM*, VP16 counter inconclusive and Sfp inh -1%.
`Cc1ccccc1OCC(=O)N/N=C/C=C/c1ccccc1` gave RORgamma inh inconclusive, ALDH1A1 inh 9%, PLK1 PBD block 30µM*, VP16 counter -9% and Sfp inh 19%.
COc1ccc(CC(=O)Nc2cccc(SC)c2)cc1OC was read as RORgamma inh -20%, ALDH1A1 inh 5%, PLK1 PBD block -7%, VP16 counter -9% and Sfp inh 9%.

Bioassay records deposited in PubChem BioAssay by National Center for Advancing Translational Sciences (NCATS).
